Assay [1] in a line: P-glycoprotein substrates identified in KB-8-5-11 adenocarcinoma cell line, qHTS therapeutic library screen (AID 1346987). Also: nearly all actives have a fitted effect of over 65% in size. Also: potency is read from the fitted curve at half-maximal effect. The essentials: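 KB-8-5-11: colchicine-selected sub-line of KB-3-1 over-expressing P-gp; assay medium lacked colchicine. 72 h drug exposure at 37 degree C, CellTiter-Glo.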
A general note: In qHTS, concentration-response curves come from the screen itself.

A short description of assay [2]: NS1 protein of Zika virus - qHTS assay to identify small molecule inhibitors in human HEK 293 cells (AID 1347053). Also: nearly all actives have a fitted effect of over 55% in size. Also: potency is read from the fitted curve at half-maximal effect. In short, it runs like this:
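HEK 293; 20 h pre-culture, 37 C/5% CO2; cpd 1 h pre-infection; ZIKV MR766, MOI = 0.5, 24 h, 37 C; TR-FRET NS1 readout (two anti-NS1 Abs); norm. to no-virus vs infected.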

The nature of assay [3]: qHTS of pediatric cancer cell lines to identify multiple opportunities for drug repurposing: Primary screen for TC32 cells (AID 1347089). Also: nearly all actives have a fitted effect of over 60% in size. Also: potency is read from the fitted curve at half-maximal effect. In short, it runs like this:
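Luminescent CellTiter-Glo read-out of metabolically active TC32 cells after 48 h compound exposure. Primary: MIPE 11-point, 0.78 nM–46 µM; NPC 8-point, 0.59 nM–46 µM. Confirmatory: 11-point dilutions.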

Assay [4] in a line: qHTS of pediatric cancer cell lines to identify multiple opportunities for drug repurposing: Primary screen for DAOY cells (AID 1347090). Also: nearly all actives have a fitted effect of over 55% in size. Also: potency is read from the fitted curve at half-maximal effect. The essentials:
(§1)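 Viability measured as metabolically active cells via CellTiter-Glo luminescence following 48 hours of compound exposure, 11-point dilutions in confirmatory testing. 500-1,000 cells/well plated 5 hours before dosing; controls were DMSO and 2.3 µM bortezomib.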

Assay [5] in a line: qHTS of pediatric cancer cell lines to identify multiple opportunities for drug repurposing: Primary screen for A673 cells (AID 1347092). Also: nearly all actives have a fitted effect of over 45% in size. Also: potency is read from the fitted curve at half-maximal effect. The essentials:
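A673 cells (500-1,000 cells/well in growth media) were pre-incubated 5 h at 37 degrees C, then exposed to compounds for 48 h. Viability was read as CellTiter-Glo luminescence; concentration-response curves came directly from the primary screen.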

The nature of assay [6]: qHTS of pediatric cancer cell lines to identify multiple opportunities for drug repurposing: Primary screen for SK-N-MC cells (AID 1347093). Also: potency is read from the fitted curve at half-maximal effect. In short, it runs like this:
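Metabolically active cells were quantified by ATP-dependent luminescence (CellTiter-Glo, 15 min at room temperature) following 48 h treatment. Cells had been plated at 500-1,000 per well and settled for 5 h beforehand.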

A short description of assay [7]: qHTS of pediatric cancer cell lines to identify multiple opportunities for drug repurposing: Primary screen for SJ-GBM2 cells (AID 1347091). Also: potency is read from the fitted curve at half-maximal effect. The essentials:
as §1

Assay [8] is described as follows: qHTS of pediatric cancer cell lines to identify multiple opportunities for drug repurposing: Primary screen for NB-EBc1 cells (AID 1347095). Also: potency is read from the fitted curve at half-maximal effect. In short, it runs like this: (§2)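 Phenotypic viability qHTS, 48 h compound exposure, CellTiter-Glo luminescence read-out; multi-concentration dosing so that potency and efficacy derive directly from the primary screen's curves.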

Assay [9] is described as follows: qHTS of pediatric cancer cell lines to identify multiple opportunities for drug repurposing: Primary screen for U-2 OS cells (AID 1347096). Also: nearly all actives have a fitted effect of over 50% in size. In short, it runs like this: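 Viability after 48 h compound treatment at 37C, 500-1,000 cells/well, read as ATP luminescence with CellTiter-Glo. Primary screens used 11-point (MIPE, 0.78 nM-46 µM) or 8-point (NPC, 0.59 nM-46 µM) final concentrations; follow-up screens used 11-point dilutions.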

A short description of assay [10]: qHTS of pediatric cancer cell lines to identify multiple opportunities for drug repurposing: Primary screen for BT-37 cells (AID 1347094). Also: potency is read from the fitted curve at half-maximal effect. The essentials: as §2
A short description of assay [11]: qHTS of pediatric cancer cell lines to identify multiple opportunities for drug repurposing: Primary screen for SK-N-SH cells (AID 1347098). Also: nearly all actives have a fitted effect of over 65% in size. Also: potency is read from the fitted curve at half-maximal effect. The essentials: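 Cells (500-1,000/well) rested 5 h, then received compounds for 48 h; metabolically active cells were measured by CellTiter-Glo luminescence. Final concentrations spanned up to 46 µM (MIPE, 11-point) or 0.59 nM-46 µM (NPC, 8-point) in primary screens, 11-point in follow-ups.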

Assay [12] in a line: qHTS of pediatric cancer cell lines to identify multiple opportunities for drug repurposing: Primary screen for Saos-2 cells (AID 1347097). Also: nearly all actives have a fitted effect of over 40% in size. Also: potency is read from the fitted curve at half-maximal effect. The essentials: as §2

Several values for one entry are separate records, joined by “and”; a condition that tells them apart may be missing. Equal entries are not always repeated. Results filed as inconclusive are left out. More than one record can exist for a structure, and the calls need not agree. Activity calls are given as the source filed them. Calls follow the shape of the dose curve; as a rule, active = well fitted curve in the direction sought with a large enough effect; inconclusive = small, poorly fitted or top-dose-only effect, or another doubt; inactive = no such curve, though single readings can be large; an effect the other way counts as inactive or inconclusive.

As to `CCCC1OC2C[C@@H]3[C@H]4CCC5=CC(=O)C=C[C@]5(C)[C@H]4C(O)C[C@]3(C)[C@]2(C(=O)CO)O1` (stereo partly drawn), the Potency entry in [1], in assay [2], in [3], in assay [4] and in assay [5] was “inactive” in each case. Moreover, in assay [6], the Potency was 20.9 µM (active).

On to `CCNC(=O)CCCC=CC[C@@H]1[C@H](C=CC(O)CCc2ccccc2)[C@@H](O)C[C@@H]1O` (stereo partly drawn), for which the Potency entry in assay [1], in [2], in assay [3], in assay [7], in assay [5] and in assay [8] was “inactive” each time. Also, the Potency result in [9] was “inactive”.

As to `Cn1cc(-c2ccc3nnc(Sc4ccc5ncccc5c4)n3n2)cn1`, the Potency entry in [1], in assay [2], in [3], in assay [10], in assay [8] and in [9] was “inactive” each time. In addition, the Potency result in [11] was “inactive”. In addition, the Potency in assay [4] is 11.8 µM (active).

On to `c1cc(OCCN2CCCCC2)cc(-c2n[nH]c3ccc(-c4ncn[nH]4)cc23)c1`, for which the Potency result in assay [1], in assay [2], in assay [3], in assay [7], in assay [8] and in assay [9] was “inactive” throughout. The Potency was 9.35 µM (active) in assay [5], 16.6 µM (active) in assay [6] and 19.3 µM (active) in [10].

As to `CN1c2ccccc2C(=O)N2CCc3c([nH]c4ccccc34)C21` (stereo not drawn), the Potency result was “inactive and 1.84 µM (active)” in [1]; 10.5 µM (active) in [6]. The Potency result in assay [2], in [3], in assay [4], in [7], in [10] and in assay [8] was “inactive” in each case. Besides, the Potency result in [9] is “inactive”.

As to `CC(C)(CO)[C@@H](O)C(=O)NCCC(=O)O`, the Potency result in assay [1], in assay [2], in assay [3], in [4], in assay [7] and in assay [6] was “inactive” throughout. Also, the Potency entry in assay [10], in [8], in assay [9], in [12] and in assay [11] was “inactive” throughout.

In the case of `CCOC(=O)[C@H](CCc1ccccc1)N[C@@H](C)C(=O)N1CCCC1C(=O)O` (stereo partly drawn), the Potency result in assay [1], in assay [2], in [3], in assay [7], in assay [10] and in [9] was “inactive” in each case. For the same compound, the Potency in assay [5] is 18.7 µM (active); in assay [6] it was 8.33 µM (active).

For `CC1(C)CC(=O)c2c(C(F)(F)F)nn(-c3ccc(C(N)=O)c(NC4CCC(O)CC4)c3)c2C1` (stereo not drawn), the Potency was 0.418 µM (active) in assay [1]; 23.5 µM (active) in [2]; 0.208 µM (active) in assay [3]; 0.264 µM (active) in [7]; 0.118 µM (active) in assay [5]; 0.0743 µM (active) in assay [6]. The values for the Potency in assay [8] and in [11] were 0.148 µM (active) and 0.304 µM (active), respectively. Moreover, in [9], the Potency result is “inactive”.

Take `C=C1c2cccc(O)c2C(O)=C2C(=O)[C@@]3(O)C(O)=C(C(N)=O)C(=O)[C@@H](N(C)C)[C@@H]3[C@@H](O)[C@H]12`: the Potency result in [1], in assay [2], in assay [3], in assay [7], in assay [8] and in assay [9] was “inactive” throughout. Further, the Potency in assay [5] was 23.5 µM (active).

Regarding `C[C@H](CCC(=O)O)[C@H]1CC[C@H]2[C@H]3[C@@H](CC[C@]12C)[C@@]1(C)CC[C@@H](O)C[C@H]1C[C@@H]3O`, the Potency entry in [1], in assay [2], in assay [3], in assay [4], in assay [9] and in assay [12] was “inactive” each time. Besides, the Potency result in [11] was “inactive”. Further, the Potency in assay [10] is 27.3 µM (active); in assay [8], 14.8 µM (active).

For the compound `COc1cc2ncn(-c3cc(OCc4ccccc4S(C)(=O)=O)c(C#N)s3)c2cc1OC`, the Potency entry in assay [1], in assay [2], in assay [3], in assay [10], in assay [8] and in assay [9] was “inactive” each time. The Potency in [5] is 23.5 µM (active).

As to `O=C(Nc1ccccc1)Nc1ccc(-c2ccc(C(=O)[C@H]3CCC[C@H]3C(=O)O)cc2)cc1`, the Potency entry in [1], in assay [2], in assay [3], in assay [8], in [9] and in assay [12] was “inactive” throughout. Moreover, the Potency in assay [5] is 11.8 µM (active); in [6], 1.87 µM (active).

Take `Cc1c(C(=O)Nc2ccc(N3C[C@@H](C)O[C@@H](C)C3)nc2)cccc1-c1ccc(OC(F)(F)F)cc1`: the Potency result in assay [1], in [2] and in assay [3] was “inactive” each time. Also, the Potency in assay [7] was 18.7 µM (active); in [5], 7.43 µM (active); in assay [8] it was 14.8 µM (active); in assay [12], 18.7 µM (active); in assay [11], 3.41 µM (active).

Regarding `CNC(=O)[C@H](Cc1ccccc1)NC(=O)[C@H](CC(C)C)[C@H](CSc1cccs1)C(=O)NO`, the Potency result in [1], in assay [2], in [3], in assay [7], in assay [8] and in assay [9] was “inactive” each time.

Take `CC(C)(OCc1nn(Cc2ccccc2)c2ccccc12)C(=O)O`: the Potency entry in assay [1], in assay [2], in assay [3], in assay [7], in [10] and in [9] was “inactive” in each case. In assay [12], the Potency result is “inactive”. The Potency in assay [6] is 26.4 µM (active); in assay [8] it was 11.8 µM (active); in [11], 30.4 µM (active).

With `O=C(CC12CC3CC(CC(C3)C1)C2)Nc1cccc2nc(NCCNCCO)ccc12`, the Potency entry in assay [1], in assay [2], in assay [3], in assay [10] and in [9] was “inactive” in each case. In addition, the Potency was 18.7 µM (active) in assay [5], 1.87 µM (active) in assay [6] and 24.1 µM (active) in assay [11].

`O=C(Nc1ccc(OC(F)(F)F)cc1)c1sccc1NCc1ccnc2ccccc12`: the Potency entry in assay [1], in [2], in [3], in assay [8], in [9] and in assay [11] was “inactive” each time. In addition, the figures for the Potency in assay [6] and in [12] were 26.4 µM (active) and 18.7 µM (active), respectively.

`CC[C@H]1OC(=O)[C@H](C)[C@@H](O[C@H]2C[C@@](C)(OC)[C@@H](O)[C@H](C)O2)[C@H](C)[C@@H](O[C@@H]2O[C@H](C)C[C@H](N(C)C)[C@H]2O)[C@](C)(O)C[C@H](C)C(=NOCOCCOC)[C@H](C)[C@@H](O)[C@]1(C)O`: the Potency entry in assay [1], in assay [2], in assay [4], in [7], in [5] and in [10] was “inactive” each time. In addition, the Potency entry in assay [8] and in assay [12] was “inactive” throughout. Also, the Potency in assay [6] is 16.6 µM (active); in [11], 30.4 µM (active).

For the origin of these results see PubChem BioAssay (NCATS).
